Measurements published in PubChem BioAssay AID504725 (Broad Institute, 2011).
Measured potencies and affinities stand elsewhere. Activity calls are given as the source filed them. How the calls were made is not given here.

molecular target: KSHV LANA C-terminal domain (residues 932-1162) binding to LBS DNA (UniProt O40947); assay: KSHV LANA DNA-binding disruption – biochemical, fluorescence polarization, cherry-picked samples, dose response (AID 504725); conditions: MBP-C-LANA / FAM-LBS DNA fluorescence polarization, percent change from plate compound-well median; series mostly up to 35 µM

Compound	outcome
CN(C)C(=O)c1ccc(NC(=O)COC(=O)C2(c3ccccc3)CCCC2)cc1	inactive
O=C(c1ccc2c(c1)CCN2S(=O)(=O)c1ccccc1)N1CCN(c2ccc(F)cc2)CC1	inactive
CCn1c(=O)c(C(=O)NCCN2CCCCC2)c(O)c2ccccc21	inactive
CCCOc1ccc(C=Nc2ccc(OC)c(S(=O)(=O)N3CCOCC3)c2)c(O)c1	inactive
O=C(Nc1cc(Cl)ccc1-n1cncn1)c1cccs1	inactive
O=C(O)c1ccccc1NC(=O)c1cc(-c2ccccc2)nc2ccccc12	inactive
Cn1c(Cl)c(C(=O)Nc2ccc(Cl)cc2)c2ccccc21	inactive
Cc1ccc(CSc2ncnc3onc(C)c23)cc1	inactive
CC(OC(=O)CCN1C(=O)C2CC=CCC2C1=O)C(=O)Nc1ccc(F)cc1 (stereo not drawn)	inactive
Cc1ccc(OCC(=O)NC(=S)Nc2cccc(NC(=O)c3ccc(Cl)cc3Cl)c2)cc1	inactive
CCC(C)[C@H](NC(=O)[C@@H]1Cc2ccccc2CN1)C(=O)Nc1ccc2c(c1)OCO2 (stereo partly drawn)	inactive
COc1cc2c(cc1OC)CN(C(=O)c1ccc(S(=O)(=O)N3CCCC3)cc1)CC2	inactive
CC(C)(C)OC(=O)C[C@@H]1C/C=C\C[C@H](CC(=O)N(CCO)Cc2ccccc2)C(=O)N[C@@H](c2ccccc2)COC1=O	inactive
Cc1c(Cl)cccc1NS(=O)(=O)c1ccc2c(c1)C1C=CCC1C(c1ccc(C(=O)O)cc1)N2 (stereo not drawn)	inactive
CN(c1ccccc1)S(=O)(=O)c1cccc(NS(=O)(=O)c2cccc(C(=O)O)c2)c1	inactive
O=C(c1cccc(S(=O)(=O)NCc2ccccc2)c1)N1CCN(c2ccccc2Cl)CC1	inactive
CCCC1(C2CCCC2)NC(=O)NC1=O (stereo not drawn)	inactive
Cc1cc(C)nc(SCC(=O)N/N=C/c2cc(C)n(-c3ccccc3C)c2C)n1	inactive
